Measured potencies and affinities stand elsewhere. Active and inactive are the calls of the source.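 How the source made its calls: active means compounds whose fitted concentration for half the maximal dye retention is below 100 µM; inactive means the rest.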
Target: Multidrug resistance protein CDR2 (Candida albicans (strain SC5314 / ATCC MYA-2876)) (UniProt P78595)
Assay: CaCDR2 efflux pump inhibitors in yeast, dose response, S. cerevisiae AD1-8u, singleplex, Cherry Pick2 set (AID 623994)

Sequence of Multidrug resistance protein CDR2 (Candida albicans (strain SC5314 / ATCC MYA-2876)) (P78595 whole entry, looked up): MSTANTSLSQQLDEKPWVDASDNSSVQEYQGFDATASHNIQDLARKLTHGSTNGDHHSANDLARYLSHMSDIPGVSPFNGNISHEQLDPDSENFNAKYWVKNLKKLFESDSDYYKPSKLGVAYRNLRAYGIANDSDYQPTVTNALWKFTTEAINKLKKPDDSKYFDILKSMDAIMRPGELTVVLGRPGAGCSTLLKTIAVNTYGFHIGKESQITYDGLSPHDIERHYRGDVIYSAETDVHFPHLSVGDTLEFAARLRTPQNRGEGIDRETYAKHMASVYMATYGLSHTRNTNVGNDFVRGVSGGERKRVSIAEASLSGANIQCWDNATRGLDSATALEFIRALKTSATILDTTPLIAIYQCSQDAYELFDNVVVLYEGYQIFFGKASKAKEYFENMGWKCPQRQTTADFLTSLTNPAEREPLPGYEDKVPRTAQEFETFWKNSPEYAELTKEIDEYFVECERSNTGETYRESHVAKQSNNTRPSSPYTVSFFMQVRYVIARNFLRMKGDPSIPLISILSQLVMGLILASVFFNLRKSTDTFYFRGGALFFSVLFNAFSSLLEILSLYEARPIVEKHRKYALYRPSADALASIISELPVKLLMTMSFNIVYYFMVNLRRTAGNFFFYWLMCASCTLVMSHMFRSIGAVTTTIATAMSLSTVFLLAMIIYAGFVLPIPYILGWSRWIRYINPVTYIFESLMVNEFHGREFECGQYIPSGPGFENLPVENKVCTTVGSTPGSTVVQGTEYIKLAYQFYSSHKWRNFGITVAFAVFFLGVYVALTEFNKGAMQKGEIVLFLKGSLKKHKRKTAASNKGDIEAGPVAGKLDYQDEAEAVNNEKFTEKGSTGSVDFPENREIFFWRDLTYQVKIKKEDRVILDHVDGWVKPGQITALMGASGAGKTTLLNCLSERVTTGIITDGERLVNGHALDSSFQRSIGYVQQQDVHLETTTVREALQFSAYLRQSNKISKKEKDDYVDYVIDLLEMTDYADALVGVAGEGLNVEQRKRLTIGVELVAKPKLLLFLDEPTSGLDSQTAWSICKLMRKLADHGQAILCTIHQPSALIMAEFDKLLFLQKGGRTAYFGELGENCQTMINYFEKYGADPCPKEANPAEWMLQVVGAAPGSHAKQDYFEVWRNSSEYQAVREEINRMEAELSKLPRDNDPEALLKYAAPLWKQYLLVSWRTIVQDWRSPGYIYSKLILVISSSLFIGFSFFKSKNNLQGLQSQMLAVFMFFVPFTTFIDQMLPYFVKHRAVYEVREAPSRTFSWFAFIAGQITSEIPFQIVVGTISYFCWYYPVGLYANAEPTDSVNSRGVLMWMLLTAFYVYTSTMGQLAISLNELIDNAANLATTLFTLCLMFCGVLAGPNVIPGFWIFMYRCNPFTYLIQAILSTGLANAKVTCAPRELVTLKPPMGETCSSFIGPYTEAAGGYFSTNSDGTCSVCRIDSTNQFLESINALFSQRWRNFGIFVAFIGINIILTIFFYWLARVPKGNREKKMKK

O=C(c1ccoc1)N1CCC2(CC1)Oc1ccc(F)cc1C(=O)C21CC(c2ccccc2)=NO1 (centres undefined)
outcome: inactive

COc1ccc2c(c1)OC[C@H]1[C@H]2N2C(=O)c3ccc(C)cc3NC(=O)[C@@]2(C)[C@H]1c1ccccc1
outcome: inactive

CCO[C@@H]1OC(C(=O)Nc2ccccc2)=C[C@H](c2ccccc2)[C@H]1CCCO
outcome: inactive

O=C(Nc1ccccc1)C1=C[C@@H](c2ccc(Br)cc2)C[C@@H](OCCCCO)O1
outcome: inactive

CC1CN(c2nc3ccccc3nc2C(C#N)C(=O)NCc2ccc3c(c2)OCO3)CC(C)O1 (centres undefined)
outcome: inactive

Cc1ccc(O)c(C(=O)c2cnc3c(c2)CN(C)C(=O)N3)c1
outcome: inactive

NS(=O)(=O)c1ccc(N2N=C(c3ccccc3)CC2c2ccc(Br)cc2)cc1 (centres undefined)
outcome: inactive

COc1ccc([C@H]2CC(=O)C=C(c3ccnc4ccc(Cl)cc34)C2)cc1
outcome: inactive

CCN(CC)CCC(c1ccc(N(C)C)cc1)c1c(OC)cc(OC)c2ccc(=O)oc12 (centres undefined)
outcome: inactive

Cc1ccc(CN2C(=O)C(CC(C)C)Nc3ncnc(N4CCN(c5ccccc5)CC4)c32)cc1 (centres undefined)
outcome: inactive

Cc1cc(C)c2sc(N(CCCN(C)C)C(=O)c3ccc(Br)s3)nc2c1
outcome: inactive

Cc1cccc(C2CC(c3ccccc3)=NN2c2ccc(S(N)(=O)=O)cc2)c1 (centres undefined)
outcome: inactive

COc1cccc(-c2sc3ccc(OC)cc3c2-c2ccc(OCCN3CCOCC3)cc2)c1
outcome: inactive

CC(C)C(=O)N1CCC2(CC1)Oc1ccc(Cl)cc1C(=O)C21CC(c2ccc(Cl)cc2)=NO1 (centres undefined)
outcome: inactive

COc1ccc(CNC(=O)C(C#N)c2nc3ccccc3nc2N2CCCC2)cc1 (centres undefined)
outcome: inactive

O=C(C[n+]1cc(-c2ccc(Cl)cc2)n2c1CCC2)N1c2ccccc2Sc2ccccc21
outcome: inactive

O=C1C(Cc2ccccc2)Nc2ncnc(N3CCN(c4ccccc4)CC3)c2N1Cc1ccccc1 (centres undefined)
outcome: inactive

COc1cc(OC)c2ccc(=O)oc2c1C(CCN1CCCCC1)c1ccc(N(C)C)cc1 (centres undefined)
outcome: inactive

CCCCNC(=O)C1CCC(CNc2nc(=S)[nH]c3ccccc23)CC1 (centres undefined)
outcome: inactive

NS(=O)(=O)c1ccc(N2N=C(c3ccccc3)CC2c2ccc(F)cc2)cc1 (centres undefined)
outcome: inactive

O=C(NC1CCCc2c1cnn2-c1ccccc1F)c1ccccn1 (centres undefined)
outcome: inactive

COc1ccc(C2CC(c3ccccc3)=NN2c2ccc(S(N)(=O)=O)cc2)cc1 (centres undefined)
outcome: inactive

Cc1ccc(C)c(N2CCN(C(=O)C3CCCN(c4ncnc5c4nc4n5CCCCC4)C3)CC2)c1 (centres undefined)
outcome: inactive

CCCCCCCCCC[N+](C)(C)CC/C=C1/c2ccccc2Sc2ccc(Cl)cc21
outcome: inactive

CCC(=O)N1CCN(c2ccc(Cl)cc2NC(=O)c2ccc3c(c2)OCCO3)CC1
outcome: inactive

NS(=O)(=O)c1ccc(N2N=C(c3ccccc3)CC2c2ccccc2)cc1 (centres undefined)
outcome: inactive

O=C(CSc1nnc(Cc2cccs2)n1Cc1ccco1)Nc1cccc(Cl)c1
outcome: inactive

COc1ccc(C2CC(c3ccccc3C(F)(F)F)=NN2c2ccc(S(N)(=O)=O)cc2)cc1 (centres undefined)
outcome: inactive

O=C(c1ccc2c(c1)OCO2)N1CCC2(CC1)Oc1ccc(F)cc1C(=O)C21CC(c2ccccc2)=NO1 (centres undefined)
outcome: inactive
